Measured values: PubChem BioAssay (EPA / NIEHS)
“And” between values parts separate entries of the source, which are not always exact repeats. Equal values may be shown once. Results filed as inconclusive are left out. Where a structure was tested more than once in an assay, its records may differ in their call. The source made the active and inactive calls. Rule for the calls: active = hit-call score of the fitted dose curve at least 0.9, where 1 is the maximum; inconclusive = response in the unintended direction; inactive = score below 0.9.

Assay: TOX21_p53_BLA_p5_viability: Viability Assessment in the Tox21 HCT-116 p53 Agonism Beta-lactamase Assay, Phase 5 (AID 2283600)
How it was run: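 Decreased CellTiter-Glo luminescence denotes lost viability. Exposure: 16 h at 37C, 5% CO2, with compounds from DMSO stocks diluted 217-fold in wells of 4000 cells.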

Row | SMILES | outcome | AC50
1 | Cc1cc(-c2ccc(N)c(C)c2)ccc1N | inactive | 
2 | CCOC(=O)C(O)(c1ccc(Cl)cc1)c1ccc(Cl)cc1 |  | 81.7 µM (active) and 24.7 µM (active)
3 | OCC(O)CO | inactive | 
4 | ClC(Cl)=C(c1ccc(Cl)cc1)c1ccc(Cl)cc1 | inactive | 
5 | NS(=O)(=O)C(F)(F)C(F)(F)C(F)(F)C(F)(F)C(F)(F)C(F)(F)C(F)(F)C(F)(F)F |  | 46.1 µM (active)
6 | CC(c1ccc(O)cc1)(c1ccc(O)cc1)c1ccc(O)cc1 | inactive | 
7 | CN(C)CCO | inactive | 
8 | c1cc2ccc3cccc4ccc(c1)c2c34 | inactive | 
9 | CCC(C)(c1ccc(O)cc1)c1ccc(O)cc1 | inactive | 
10 | ClC1=C(Cl)[C@]2(Cl)[C@@H]3[C@@H](Cl)[C@H]4O[C@H]4[C@@H]3C1(Cl)C2(Cl)Cl | inactive | 
11 | Oc1ccc(C(c2ccc(O)cc2)(C(F)(F)F)C(F)(F)F)cc1 | inactive | 72.3 µM (active)
12 | C=CC(=O)NCNC(=O)C=C | inactive | 
13 | Cc1ccc(O)c(C)c1 | inactive | 
14 | CC(C)(O)C(=O)Nc1ccc([N+](=O)[O-])c(C(F)(F)F)c1 | inactive | 
15 | C[C@]12CCC(=O)C=C1CC[C@@H]1[C@@H]2CC[C@]2(C)C(=O)CC[C@@H]12 | inactive | 
16 | CC(C)C(=O)OCC(C)(C)C(OC(=O)C(C)C)C(C)C (centres undefined) | inactive | 

Row | SMILES | outcome | AC50
17 | O=NN(c1ccccc1)c1ccccc1 | inactive | 
18 | O=C(N[C@H]1CN2CCC1CC2)c1cc2ccoc2cn1 | inactive | 
19 | CO/C=C(/C(=O)OC)c1ccccc1COc1cccc(C(F)(F)F)n1 | inactive | 
20 | CCC(C)c1cc([N+](=O)[O-])cc([N+](=O)[O-])c1O (centres undefined) | inactive | 
21 | COS(=O)(=O)OC | inactive | 
22 | Nc1ccc(-c2ccc(N)cc2)cc1 | inactive | 
23 | Cc1cccc([N+](=O)[O-])c1 | inactive | 
24 | O=C(O)C(F)(F)C(F)(F)C(F)(F)C(F)(F)C(F)(F)C(F)(F)C(F)(F)C(F)(F)F | inactive | 
25 | CCCCCCCCCC[N+](C)(C)CCCCCCCCCC |  | 23 µM (active)
26 | CC(C)(c1ccccc1)c1ccc(O)cc1 | inactive | 
27 | ClC1=C(Cl)[C@]2(Cl)[C@@H]3[C@H]4C[C@H]([C@@H]5O[C@H]45)[C@@H]3[C@@]1(Cl)C2(Cl)Cl | inactive | 
28 | Clc1ccc(Cl)cc1 | inactive | 
29 | Oc1c(Cl)c(Cl)c(Cl)c(Cl)c1Cl | inactive | 
30 | C[C@]12CCC(=O)C=C1CC[C@@H]1[C@@H]2CC[C@@]2(C)[C@H]1CC[C@]2(C)O | inactive | 
31 | O=C(NC(=O)c1c(F)cccc1F)Nc1cc(Cl)c(OC(F)(F)C(F)F)c(Cl)c1 | inactive | 
32 | Clc1ccc(C(c2ccccc2Cl)C(Cl)(Cl)Cl)cc1 (centres undefined) | inactive | 72.2 µM (active)
